Screens from PubChem.
Hits are enriched below; roughly 7.6% of the tested compounds scored in any of these assays.
KB-V1 MDR tox = qHTS assay for MDR1-selective chemotherapeutics: Primary screen using the drug-selected MDR subline cells KB-V1. AID 1347076, 2019. KB-V1 MDR cells viability, CellTiter-Glo, 72 h. Potency, µM (doses to about 46.1 µM), most hits filed as cytotoxic. 400,000 compounds, 3.4% hits; note: potency is the fitted concentration of half-maximal effect; % is set by controls: 0 for no effect and ±100 for the full control effect; nearly all actives have a fitted effect of over 60% in size
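Following 72 h at 37 degrees C with compound, KB-V1 cell viability was read by CellTiter-Glo luminescence, medium being phenol-red-free DMEM plus 10% FBS; concentration-response parameters came from normalized, curve-fitted qHTS data.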
KCNH2 WT inh = qHTS for Inhibitors of KCHN2 3.1: Wildtype qHTS | Voltage-gated inwardly rectifying potassium channel KCNH2 (Homo sapiens), Q12809 | U2OS, BacMam KCNH2, thallium flux FluxOr; hits give low values | activity change, % at 1.84 µM | 340,000 compounds, 0.37% hits | AID 720551, 2013;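 active = maximum activity change below -70%; inconclusive = maximum activity change between -70% and -50%; inactive = maximum activity change above -50%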; note: % is set by controls: 0 for no effect and ±100 for the full control effect
Target sequence (Q12809 whole entry, looked up): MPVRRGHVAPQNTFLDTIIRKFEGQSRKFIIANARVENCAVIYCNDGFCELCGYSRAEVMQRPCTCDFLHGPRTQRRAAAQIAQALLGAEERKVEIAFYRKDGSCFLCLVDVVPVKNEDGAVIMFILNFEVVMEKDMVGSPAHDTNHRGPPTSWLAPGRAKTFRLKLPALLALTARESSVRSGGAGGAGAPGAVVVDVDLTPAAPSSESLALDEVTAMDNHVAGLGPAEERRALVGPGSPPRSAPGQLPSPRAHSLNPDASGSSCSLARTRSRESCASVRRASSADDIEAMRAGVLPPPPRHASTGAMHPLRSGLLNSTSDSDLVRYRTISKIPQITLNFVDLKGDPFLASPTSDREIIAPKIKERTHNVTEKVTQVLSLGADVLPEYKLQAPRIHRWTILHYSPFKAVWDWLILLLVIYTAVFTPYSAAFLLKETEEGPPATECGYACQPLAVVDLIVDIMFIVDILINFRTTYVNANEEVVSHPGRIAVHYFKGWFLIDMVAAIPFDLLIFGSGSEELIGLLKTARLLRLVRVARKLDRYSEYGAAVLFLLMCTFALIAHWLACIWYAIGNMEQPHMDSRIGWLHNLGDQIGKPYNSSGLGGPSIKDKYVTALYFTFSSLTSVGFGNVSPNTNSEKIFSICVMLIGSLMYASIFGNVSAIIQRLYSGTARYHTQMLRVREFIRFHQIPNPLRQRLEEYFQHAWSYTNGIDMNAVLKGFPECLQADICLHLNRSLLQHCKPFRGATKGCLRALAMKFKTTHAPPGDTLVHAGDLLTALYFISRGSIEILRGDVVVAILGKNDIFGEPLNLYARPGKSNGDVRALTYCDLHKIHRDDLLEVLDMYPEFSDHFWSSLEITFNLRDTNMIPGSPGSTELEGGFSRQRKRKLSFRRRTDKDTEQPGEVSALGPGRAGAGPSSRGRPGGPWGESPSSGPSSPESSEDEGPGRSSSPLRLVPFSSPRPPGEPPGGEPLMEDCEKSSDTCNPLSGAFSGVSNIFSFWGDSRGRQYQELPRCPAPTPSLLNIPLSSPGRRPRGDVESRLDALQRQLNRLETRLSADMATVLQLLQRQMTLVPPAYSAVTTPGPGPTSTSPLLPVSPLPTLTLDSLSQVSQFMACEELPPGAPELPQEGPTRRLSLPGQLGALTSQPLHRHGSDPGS
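U2OS cells transduced with wild-type KCNH2 virus are loaded with FluxOr dye for 45 min, and thallium flux is measured in kinetic reads before and after stimulation buffer. Rate constants are normalized to DMSO controls.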
SW480 rereplic = A quantitative high throughput screen for small molecules that induce DNA re-replication in SW480 colon adenocarcinoma cells; SW480 DNA re-replication, Hoechst DNA content imaging, 48 h; Potency, µM (top dose mostly 46.1 µM), for the others: at the highest dose re-replication activation, most hits filed as activators; 340,000 compounds, 1.8% hits; AID 624297, 2012; note: potency is the fitted concentration of half-maximal effect; % of control where 0% means no effect; nearly all actives have a fitted effect of over 55% in size
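250 cells/well; 23 nL cpd via pin tool; 48 hr, 37 C, 5% CO2; Hoechst 40 min; imager read of total nuclear intensity, ex 405/em 500-530 nm.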
KB-3-1 cytotox = qHTS assay for MDR1-selective chemotherapeutics: Primary screen using the parental adenocarcinoma cell KB-3-1; Potency, µM (titrated, usually from 46.1 µM), actives largely listed as cytotoxic; KB-3-1 viability, CellTiter-Glo ATP luminescence, 72 h; 400,000 compounds, 1.4% hits; note: potency is the fitted concentration of half-maximal effect; % is set by controls: 0 for no effect and ±100 for the full control effect; nearly all actives have a fitted effect of over 60% in size
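Multi-concentration cytotoxicity screen in KB-3-1 cells grown in DMEM lacking phenol red with 10% FBS. After 72 h at 37 °C with compound, ATP-dependent luminescence was recorded.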
MCF10A rereplic = A quantitative high throughput screen for small molecules that induce DNA re-replication in MCF 10a normal breast cells; 350,000 compounds, 2.9% hits; Potency, µM (top dose mostly 46.1 µM), for inactives: top-dose activity, positive = re-replication, usual class: activators; MCF 10A DNA re-replication, Hoechst nuclear intensity, 48 h; note: potency is the fitted concentration of half-maximal effect; % of control where 0% means no effect; nearly all actives have a fitted effect of over 50% in size
KCNH2 3.1 inh = qHTS for Inhibitors of KCHN2 3.1: Mutant qHTS; Potassium voltage-gated channel subfamily H member 2, brain isoform KCNH2 3.1 (human); U2OS KCNH2 3.1, thallium flux FluxOr; hits give low values; activity change, % (tested at about 1.8 µM); 340,000 compounds, 0.95% hits; AID 720553, 2013;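 active = maximum activity change below -70%; inconclusive = maximum activity change from -70% to -50%; inactive = maximum activity change above -50%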;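 note: thallium influx rate constant from kinetic fluorescence after stimulation buffer; % is set by controls: 0 for no effect and ±100 for the full control effect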
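Normalized rate constant (relative to positive and negative DMSO controls) derived from a 2 min kinetic fluorescence read after stimulation; U2OS cells expressing the 3.1 isoform via virus at 1.77 x 10^8 /mL.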
* hit, by the source's call; i = inactive; u = inconclusive; x = not tested or not shown; ! = not confirmed by another sample; [ ] = dose if it differs, or a comment. Unless noted, calls come from the whole dose curve; as a rule, active = well fitted curve in the direction sought with a large enough effect; inconclusive = small, poorly fitted or top-dose-only effect, or another doubt; inactive = no such curve, though single readings can be large; an effect the other way counts as inactive or inconclusive.

SMILES	KB-V1 MDR tox	KCNH2 WT inh	SW480 rereplic	KB-3-1 cytotox	MCF10A rereplic	KCNH2 3.1 inh
Cc1ccsc1CN(C)C(=O)C(NC(=O)c1cccc(S(=O)(=O)N2CCOCC2)c1)C(C)C (stereo unspecified)	i	9	7%	i	5%	-5
COc1nc(N2CCOCC2)nc(C)c1[N+](=O)[O-]	i	-107*	0%	i	3%	16
CCN1CCN(c2ccc(S(=O)(=O)N3CCOCC3)cc2NC(=O)/C=C/c2ccc([N+](=O)[O-])cc2)CC1	i	-7	u	i	u	-75*
CCOC(=O)C1=C(C)NC(=O)NC1c1ccc(NC(C)=O)cc1 (stereo unspecified)	i	13	4%	i	0%	7
CC(C)c1ccc(/C=C(\C#N)c2nc(-c3ccc(O)cc3)cs2)cc1	u	x	x	i	x	x
C=C1CCN([C@@H](CC(C)C)C(=O)NCc2ccc(Cl)cc2)S(=O)(=O)c2ccccc21	i	5	-14%	i	u	1
COc1cccc(NC(=O)C2(C)CCN2C(=O)C2CCCCC2)c1 (stereo unspecified)	i	x	x	i	x	x
Oc1c(C(c2ccc(Cl)cc2)N2CCCC2)cc(Cl)c2cccnc12 (stereo unspecified)	i	1	25%	i	23%	-23
Cc1ccc(OCC(=O)N2CCN(c3nnc(-c4ccccc4)c4ccccc34)CC2)cc1	4.1µM*	-16	u	u	u	-70*
CCN1C(=O)C(=Cc2cccc(OC)c2Oc2ccc([N+](=O)[O-])cc2[N+](=O)[O-])SC1=S	u	1	4.6µM*	23µM*	u	-6
COc1ccc(/C=C/c2ccccn2)cc1	i	x	x	23µM*	x	x
O=C(Nc1c(-c2ccc(F)cc2)nc2ccccn12)c1ccccc1F	i	x	x	i	x	x
COC(=O)Cc1nc(Nc2ccccc2)sc1C	i	-1	u	i	u	-15
COc1ccc(-c2cc(C(=O)Nc3c(C(=O)c4ccc(Cl)cc4)oc4ccccc34)no2)cc1	i	x	x	i	x	x
Cc1ccc(NC(=O)CSc2nc3ccccc3nc2N2CCOCC2)cc1	18µM*!	7	u	i	11%	5
COc1ccc(S(=O)(=O)N2CCOC2CNC(=O)C(=O)NCCc2ccc(OC)c(OC)c2)cc1 (stereo unspecified)	18µM*	4	12%	u	10%	2
COc1ccc(CNc2nc(Cl)nc3nc[nH]c23)cc1	i	x	x	u	x	x
O=C(NCCN1CCN(c2cccc(Cl)c2)CC1)Nc1ccccc1C(F)(F)F	i	x	x	i	x	x
O=C(/C=C/c1ccccc1Cl)NNC(=O)c1ccncc1	i	14	u	i	6%	6
O=C(Nc1ccc(OCC(F)(F)C(F)F)c(C(F)(F)F)c1)c1ccccc1O	u	1	u	u	12µM*	8
CC1(C)CC(Cc2nc(=S)[nH][nH]2)C(=O)O1 (stereo unspecified)	i	4	-2%	i	1%	5
COc1ccccc1N1CCN(c2ccc([N+](=O)[O-])cc2Cl)CC1	5.8µM*	3	18µM*	16µM*	7.3µM*	1
COc1cc2c(cc1OC)C(C)N(C(=O)c1cc3c(s1)-c1c(C)cccc1OC3)CC2 (stereo unspecified)	i	1	0%	i	16µM*	-5
CC(C)COc1ccc(C(=O)Nc2ccccc2[N+](=O)[O-])cc1	i	3	u	i	13µM*	0
CCOc1ccccc1N1CC(O)=C(c2nc3ccccc3s2)C1=N	u	3	-1%	9.2µM*	3%	5
SMILES	KB-V1 MDR tox	KCNH2 WT inh	SW480 rereplic	KB-3-1 cytotox	MCF10A rereplic	KCNH2 3.1 inh
Cc1cc(S(=O)(=O)N2CCCOC2CNC(=O)C(=O)NCc2ccco2)ccc1F (stereo unspecified)	u	-8	u	i	8.2µM*	1
Cc1ccc(NC(=O)C2CCN(C(=O)c3ccc(F)cc3)CC2)nc1	i	-6	-38%	i	1%	-1
O=C(NCCCN1CCOCC1)c1ccc2c(c1)N(Cc1ccccc1)C(=O)c1ccccc1S2	i	8	10%	i	u	-20
NC(=O)CSc1nnc(Cc2ccc3c(c2)OCO3)n1C1CCCCC1	i	0	-14%	i	2%	-77*
Cc1ccc(OC(=O)C2CCN(C(=O)c3ccccc3C)CC2)c(Br)c1	i	3	-2%	i	-2%	-3
Cc1ccc(/C=C/C(=O)c2ccccc(=O)c2O)c(C)c1	8.2µM*	5	u	16µM*	u	5
Cc1cccc(N(C)S(=O)(=O)c2ccc(-c3cnc(C4CC4)o3)cc2)c1	u	x	0.15µM*	u	23µM*	2
NC(=O)CC(NC(=O)Cc1ccc(Cl)cc1)c1ccc(NC2CCCC2)c([N+](=O)[O-])c1 (stereo unspecified)	i	10	-3%	i	0%	-21
COCC1CCN(C(=O)c2oc3c(F)cccc3c2C)C1 (stereo unspecified)	i	5	u	i	0%	2
Cc1ccc(NC(=O)CCSc2nnc(C)o2)cc1	i	-1	-4%	i	10%	12
Cc1ccc(-c2n[nH]c(=S)n2/N=C/c2c(C)[nH]n(-c3ccccc3)c2=O)cc1	u	i	-6%	u	u	-8
CCc1ccc(/C=C2\SC(=S)N(CCCC(=O)Nc3ccccn3)C2=O)cc1	u	-8	-3%	u	13%	2
O=c1[nH]c2ccc(S(=O)(=O)Nc3ccc(Br)cc3)cc2[nH]1	u	-3	-10%	i	-1%	9
O=C(CN1CCN(C(=O)C2CC2)CC1)Nc1cc(C(F)(F)F)cc(C(F)(F)F)c1	21µM*	-5	-2%	i	5%	-19
CCCCN(C)CCCNC(=O)c1ccc2nc(N3CCCCC3)sc2c1	i	x	x	i	x	x
CN(CCOc1ccc(Cl)cc1)C(=O)c1cc(-c2ccco2)nc2ccccc12	16µM*	6	-28%	i	u	-47
